Luc counter: counter-screen: inhibitors of Kinase-Glo firefly luciferase. Q27757. Kinase-Glo luciferase, ATP luminescence, 8 min. Potency, µM (series often up to 38.3 µM), for inactives: top-dose activity change, negative = inhibition, most hits filed as inhibitors. hit rate 0.28% among 200,000; note: % is set by controls: 0 for no effect and ±100 for the full control effect; nearly all actives have a fitted effect of over 60% in size
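Substrate mix (final 50 mM imidazole pH 7.2, 50 mM KCl, 7 mM MgCl2, 10 uM ATP, 0.01% Tween 20, 0.05% BSA) plus pin-tool compound, then Kinase-Glo detection mix; 8 min ambient, luminescence read.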
Rab9 prom act: Rab9 promoter activation; hit rate 2.8% among 320,000; Potency, µM (series often up to 9.22 µM), for inactives: at the highest dose activation, negative = inhibition, usual class: activators; Huh7 Rab9 promoter-luciferase reporter, luminescence, 24 h; note: % of control where 0% means no effect; nearly all actives have a fitted effect of over 60% in size
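Quantitative HTS format; Huh7 Rab9-luciferase reporter cells (1500/well) receive compound 2 h post-plating, incubate 24 h at 37 °C, then get luciferase reagent for 10 min before luminescence reading.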
NPC1 prom act: activators of NPC1 promoter; Huh7 NPC1 promoter luciferase reporter, 24 h; Potency, µM (titrated, usually from 9.22 µM), for the others: at the highest dose activation, actives largely listed as activators; hit rate 2.4% among 320,000; AID 485313; note: % of control where 0% means no effect; nearly all actives have a fitted effect of over 60% in size
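Huh7 reporter cells (NPC1 promoter driving luciferase) are dosed with compound for 24 h at 37 °C, 5% CO2; luciferase detection reagent is then added and luminescence measured after 10 min at ambient temperature.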
ELG1 genotox: induces genotoxicity in HEK293T cells with luciferase-tagged ELG1 | HEK293T ELG1-luciferase reporter, luminescence, 16 h | Potency, µM (series often up to 46 µM), without a hit: top-dose activity change, positive = activation, usual class: activators | hit rate 1.3% among 330,000; note: % of control where 0% means no effect; nearly all actives have a fitted effect of over 60% in size
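HEK293T cells expressing luciferase-tagged ELG1 were exposed to compound or DMSO vehicle for 16 hr at 37 °C and 5% CO2. Luciferase activity was then measured with ONE-Glo after 30 min at room temperature.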
FLuc counter: inhibits or activates purified firefly luciferase, miR-21 counter-screen | hit rate 6.9% among 360,000 | Potency, µM (top dose mostly 57.5 µM), without a hit: at the highest dose activity change, negative = inhibition, actives largely listed as inhibitors | AID 588342 | P08659 | purified FLuc, Km substrates, luminescence inhibition;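 note: plate controls were vehicle for no effect and reference inhibitor for full effect; nearly all actives have a fitted effect of over 55% in size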
Target sequence (P08659 whole entry, looked up): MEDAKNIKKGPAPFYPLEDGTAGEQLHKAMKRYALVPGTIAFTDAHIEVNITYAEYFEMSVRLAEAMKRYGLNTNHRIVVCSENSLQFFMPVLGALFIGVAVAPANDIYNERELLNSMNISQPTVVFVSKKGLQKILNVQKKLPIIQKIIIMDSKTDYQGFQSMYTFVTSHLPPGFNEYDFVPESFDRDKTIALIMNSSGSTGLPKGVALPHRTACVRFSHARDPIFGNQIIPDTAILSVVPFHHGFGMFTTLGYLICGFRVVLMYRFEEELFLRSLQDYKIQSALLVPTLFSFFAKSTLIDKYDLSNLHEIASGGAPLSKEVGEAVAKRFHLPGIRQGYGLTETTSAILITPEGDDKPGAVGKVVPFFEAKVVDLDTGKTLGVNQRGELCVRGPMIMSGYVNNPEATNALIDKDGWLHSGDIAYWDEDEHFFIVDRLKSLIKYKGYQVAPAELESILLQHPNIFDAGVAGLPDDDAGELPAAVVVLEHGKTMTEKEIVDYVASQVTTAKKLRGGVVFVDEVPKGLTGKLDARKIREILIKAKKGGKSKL
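Biochemical qHTS of compounds, final roughly 60 µM downward over six points, against 10 nM purified firefly luciferase using Km concentrations of substrates (10 uM D-luciferin, 10 uM ATP) in Tris acetate pH 7.5 buffer; luminescence output.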
SMN2 splice enh: increases expression of the SMN2 splice variant; HEK293 SMN2-luciferase splicing reporter, luminescence, 30-36 h; AID 1458; hit rate 2.8% among 210,000; Potency, µM (highest dose often 46.1 µM), for inactives: top-dose activity change, positive = activation, actives largely listed as activators; note: % of control where 0% means no effect; nearly all actives have a fitted effect of over 55% in size
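HEK293 cells carry an SMN2 minigene-luciferase reporter in which exon 7 inclusion puts luciferase in frame. Cells were seeded at 2000 cells/well, attached for 10-12 hours, then exposed to compounds for 30-36 hours at 37C before ONE-Glo luminescence.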
* hit, by the source's call; ? = inconclusive; / = not tested or not shown; [ ] = remark or other dose. Only some compounds are listed: those with a hit (about 7.4% of all), similar ones and a draw of the others. Calls come from the whole dose curve; as a rule, active = well fitted curve in the direction sought with a large enough effect; inconclusive = small, poorly fitted or top-dose-only effect, or another doubt; inactive = no such curve, though single readings can be large; an effect the other way counts as inactive or inconclusive. Potency is the fitted concentration of half-maximal effect.

SMILES	Luc counter	Rab9 prom act	NPC1 prom act	ELG1 genotox	FLuc counter	SMN2 splice enh
CC(C)Oc1cccc(C(=O)N/N=C/c2ccoc2)c1	/	24%	16%	?	11µM*	/
Nc1nonc1-n1nnc(C(=O)N/N=C/c2ccc3c(c2)OCO3)c1-c1ccccc1	/	0%	-2%	-7%	?	/
O=C(/C=C/c1cccs1)c1ccc(NC(=O)c2ccccc2F)cc1	-1%	20%	12%	22%	3µM*	4%
CC(C)(C)OC(=O)N/N=C/c1cccc([N+](=O)[O-])c1	-2%	3.2µM*	2.5µM*	?	6µM*	11µM*
Cc1nc([N+](=O)[O-])c(C(=O)OCc2cccc(Br)c2)n1C	-1%	1%	-1%	12%	0%	0%
Cc1ccc(C(=O)CSc2nnc(C)s2)cc1	-2%	2.2µM*	2.2µM*	?	13µM*	?
O=C(O)c1ccccc1-c1csc(-c2ccccc2)n1	0%	4µM*	?	?	15µM*	?
O=C(CCSCc1ccccc1Cl)N1CCN(c2ccccn2)CC1	0%	?	?	4%	24µM*	4%
O=C(Nc1ccc2ncccc2c1)Nc1ccc2ncccc2c1	0%[7.66 µM]	27%	?	0%	6.7µM*	1%[9.22 µM]
O=C(O)c1cccc(N2C(=O)c3ccc(C(=O)c4cccc([N+](=O)[O-])c4)cc3C2=O)c1	/	-6%	17%	-2%	1%	/
COc1cc2c(cc1OC)[C@@H](NC(=O)CCc1ccccc1)[C@H](OCc1ccccc1)C2	/	/	/	-1%	/	/
CN(CC(=O)Nc1cccc(F)c1)C(=O)c1ccc(N2CCCCC2)c([N+](=O)[O-])c1	/	2%	-1%	?	-16%	/
Cc1cccc(N2C(=O)CCC2=O)n1	-2%	-3%	-1%	4%	-1%	-11%
O=C(CN1CCCCC1)Nc1nc(-c2ccc(Cl)cc2)cs1	/	1%	1%	7%	17µM*	/
O=C(Nc1cc2c3c(c1)CC(=O)N3CCC2)c1c(F)cccc1F	/	3%	-3%	?	-8%	/
CCCCCCCCCCCCCCCC(=O)N[C@H](CN1CCOCC1)[C@H](O)c1ccccc1	-2%	/	/	/	/	-6%
O=C(COc1ccc(Cl)cc1)N/N=C/c1cccc2cccnc12	/	-2%	-1%	-1%	2%	/
COc1ccc(C(=O)Nc2ccc(CN3CCS(=O)(=O)CC3)cc2)cc1	/	-4%	-4%	-2%	?	/
Cn1c2ccccc2c2cc([N+](=O)[O-])ccc21	/	0%	-3%	0%	-13%	/
COCCn1c(C)cc(C(=O)CSc2nc(C)c(C)c(C)n2)c1C	0%	0%	-6%	0%	-19%	-24%
COc1ccc(S(=O)(=O)N2CCCCCC2)cc1C(=O)Nc1ccccn1	/	-5%	-1%	-1%	?	/
Cc1cc(C)cc(N(CC(=O)Nc2ccc(-c3nc4ccc(C)cc4s3)cc2)S(C)(=O)=O)c1	-4%	?	?	?	5.4µM*	3%[1.84 µM]
COC(=O)C1=C(CN2CCN(C)CC2)NC(=O)NC1c1cc(C)ccc1C (centres undefined)	-1%	-10%	-2%	-1%	0%	14%
C/C(=N\NC(=O)c1ccncc1)c1cccc(NC(=O)c2ccc(Cl)s2)c1	/	1%	24%	-1%	19µM*	/
COC(=O)C1=C(C)NC(C)=C(C(=O)OCCNCc2ccccc2)C1c1cccc([N+](=O)[O-])c1 (centres undefined)	0%[39.9 µM]	/	/	/	/	/
SMILES	Luc counter	Rab9 prom act	NPC1 prom act	ELG1 genotox	FLuc counter	SMN2 splice enh
c1ccc(-c2nc3ccccc3[nH]2)cc1	/	1.6µM*	3.5µM*	?	7.6µM*	/
CCN1CCN(C(c2cccc(F)c2)c2c(O)cc(C)n(CCOC)c2=O)CC1 (centres undefined)	/	/	/	/	-8%	/
CCc1ccc2oc(-c3cccc(NC(=O)c4cc5ccccc5o4)c3)nc2c1	/	/	/	/	2.4µM*	?
Cc1ccc(CNS(=O)(=O)c2cc3c(cc2Cl)NC(=O)CO3)o1	/	/	/	/	6%	/
COc1cccc(-n2c(C)nc3c(cnn3-c3ccc(C)c(C)c3)c2=O)c1	/	/	/	/	?	-8%
COc1ccc(-n2nc([N+](=O)[O-])c(=NCc3cccnc3)n2O)cc1	1%	2.8µM*	3.5µM*	?	?	26%
COc1ccc(C(=O)Nc2cc(C(=O)NCCc3ccccc3)ccc2Cl)cc1	-5%	26%	10%	16%	?	10µM*
O=C(NNC(=O)c1cc(-c2ccco2)nc2ccccc12)c1ccccc1	/	3%	-2%	-5%	19µM*	/
Cc1cccc(N=CC=C2OC(C)(C)C(C)(C)O2)c1	-1%	-3%	-4%	11%	?	-11%
Cc1cc(-c2nc3ccccc3[nH]2)ccc1N	10µM*	0.56µM*	0.89µM*	?	4.3µM*	6.3µM*
C/C(=N\NC(=O)Cc1cccc2ccccc12)c1ccncc1	-1%	0%	-4%	-1%	-10%	-35%
Cc1ccc(C(=O)NCCc2ccc(S(N)(=O)=O)cc2)cc1[N+](=O)[O-]	-1%	4%	-2%	1%	-8%	-11%
CC(C)c1ccc(NC(=O)c2snc3ccc(Cl)cc23)cc1	-1%	2.2µM*	2.5µM*	?	7.6µM*	14µM*
COc1ccccc1C(=O)NNC(=O)c1cccc(Br)c1	/	?	2.8µM*	?	12µM*	/
N#Cc1ccccc1OCC(=O)NC(=O)NCc1ccco1	/	?	?	?	19µM*	/
CC(C)=CC(=O)Nc1nnc(C)s1	-1%	16%	9%	15%	-17%	?
C/C(=N\NC(=O)c1ccc(F)cc1)c1ccccn1	/	-32%	?	5.2µM*	8.5µM*	/
Clc1ccc(Nc2ccc(-n3ccnc3)nn2)cc1Cl	-5%	4%	1%	-1%	27µM*	-2%
COC(=O)c1ccc(COn2nnc3ccccc32)cc1	-14%	1µM*	1.1µM*	?	6.7µM*	13µM*
COc1ccc(/C=C/C2=NC(=C\N(C)C)/C(=O)O2)cc1	-1%	?	?	?	21µM*	23%
Cc1cc(=O)oc2cc(OCC(=O)Nc3nccs3)ccc12	/	4µM*	2µM*	10µM*	5.4µM*	/
COc1ccccc1-n1cc(-c2ccccc2)[nH]c1=S	/	2%	-4%	0%	0%	/
COc1cccc(NC(=O)c2cc3ccccc3oc2=O)c1	/	2.5µM*	1.4µM*	0.92µM*	0.24µM*	/
COc1ccccc1Cc1nc(-c2ccc(Br)o2)no1	-4%	12%	16%	9%	19µM*	8%
CCOc1ccccc1NC(=S)N(CCC(C)C)C1CCN(C(C)=O)CC1	6%	-1%	0%	-12%	0%	-15%

Source: PubChem (National Center for Advancing Translational Sciences (NCATS))
